Experimental data published in PubChem BioAssay AID639 (Emory University Molecular Libraries Screening Center, 2007).
The campaign covered roughly 86,000 compounds. About 1,200 (1.4%) were called active. For the sample, actives were picked, then their nearest neighbours and some compounds at random. Unmarked numbers belong to inactive results. Cut-off read from the data, not from the text of the source: active = activity above about 200%; inactive = the rest.

Each molecule was assayed against Estrogen receptor (Homo sapiens) (UniProt P03372) (assay: ERα coactivator recruitment potentiators – biochemical, TR-FRET, ERα LBD, low estradiol, primary screen (AID 639;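 note: binding measured in presence of low estradiol as agonist stimulus; 0% = peptide alone without receptor and 100% = receptor with peptide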)). Conditions: TR-FRET ERalpha-LBD/SRC-Cy5 coactivator binding, 2 h; at 25.6 µM; stronger effect = higher value; 100 = basal binding, no effect.
Chain of Estrogen receptor (Homo sapiens) (P03372 whole entry, looked up, the tested form may be a part): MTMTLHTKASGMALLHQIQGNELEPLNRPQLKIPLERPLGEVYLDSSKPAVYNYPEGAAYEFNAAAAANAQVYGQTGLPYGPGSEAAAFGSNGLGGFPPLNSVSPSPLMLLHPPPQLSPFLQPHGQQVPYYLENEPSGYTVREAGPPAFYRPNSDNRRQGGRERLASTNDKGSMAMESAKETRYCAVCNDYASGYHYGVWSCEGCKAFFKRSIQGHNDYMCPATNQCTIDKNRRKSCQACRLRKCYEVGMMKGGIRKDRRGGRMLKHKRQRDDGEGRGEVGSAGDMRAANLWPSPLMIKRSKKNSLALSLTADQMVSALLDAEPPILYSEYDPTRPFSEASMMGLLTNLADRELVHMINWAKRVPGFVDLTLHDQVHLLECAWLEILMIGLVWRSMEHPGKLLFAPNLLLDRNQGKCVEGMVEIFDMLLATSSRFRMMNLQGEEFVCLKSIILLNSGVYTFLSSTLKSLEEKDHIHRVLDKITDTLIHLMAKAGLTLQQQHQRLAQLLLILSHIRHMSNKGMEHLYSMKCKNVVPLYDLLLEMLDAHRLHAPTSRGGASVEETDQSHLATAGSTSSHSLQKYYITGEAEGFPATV
With `Cc1cccc(OCCCC(=O)Nc2ccc(S(=O)(=O)N3CCCC3)cc2)c1` the coactivator binding (% of control) was 94.6%.
`O=C(NCCCN1CCCCCC1)C1CC(=O)N(C2CCCC2)C1` (stereo unspecified) was tested, and the coactivator binding (% of control) was 688% [fluorescence artefact?] (active).
In the case of `C/C(=N\NS(=O)(=O)c1ccc(Br)cc1)c1cccs1`, the coactivator binding (% of control) is reported as 101%.
In the case of `CSc1nc(N)c(C#N)c(-c2ccccc2Cl)c1C#N`, the coactivator binding (% of control) is reported as 214% [fluorescence artefact?] (active).
Work on `COc1ccc(NC(=O)CSc2nnc(-c3cccs3)n2Cc2ccco2)cc1OC` yielded a coactivator binding (% of control) of 95.3%.
Molecule `CC(N)C12CC3CC(CC(O)(C3)C1)C2` (stereo unspecified) has a coactivator binding (% of control) of 105%.
For `CCN(CC)C(=O)CSc1nnc(-c2cccc(OC)c2)o1`, the coactivator binding (% of control) was 105%.
`CC(C)c1nc2oc3c(N4CCN(C)CC4)ncnc3c2c2c1CCC2` was tested, and the coactivator binding (% of control) was 373% [fluorescence artefact?] (active).
Molecule `CC1Cc2ccccc2N1C(=O)c1cc2sccc2n1Cc1ccccc1` (stereo unspecified) has a coactivator binding (% of control) of 200%.
With `CO/N=C(/CS(=O)(=O)c1ccc(Br)cc1)c1ccc(OC)cc1` the coactivator binding (% of control) was 94.8%.
For `CC(NC(=O)C1CCC(CNc2c(N3CCOCC3)c(=O)c2=O)CC1)c1ccccc1` (stereo unspecified), the coactivator binding (% of control) was 98.1%.
In the case of `CC1Cc2ccccc2N1C(=O)CSc1nc2ccccc2o1` (stereo unspecified), the coactivator binding (% of control) is reported as 111%.
`CCOc1ccc(NC(=O)C2CCCN(C(=O)Nc3ccccc3)C2)cc1` (stereo unspecified) showed a coactivator binding (% of control) of 106%.
For `CCOc1nc(-c2ccc(OC)cc2)ccc1-c1noc(-c2cc(OC)c(OC)c(OC)c2)n1`, the coactivator binding (% of control) was 239% (active).
In the case of `O=S(=O)(NC1CCCCC1)c1ccc(F)c2ccccc12`, the coactivator binding (% of control) is reported as 91.4%.
`O=C(CSc1nc2cccnc2n1Cc1ccccc1)N1CCc2ccccc21` was tested, and the coactivator binding (% of control) was 156%.
With `CC1CCN(C(=O)c2cc3nc(C4CC4)cc(C(F)(F)F)n3n2)CC1` the coactivator binding (% of control) was 93.5%.
`CC(=NCc1ccco1)c1c(C(F)(F)F)[nH]n(-c2nc3ccccc3s2)c1=O` was tested, and the coactivator binding (% of control) was 109%.
For `COc1ccc(-c2nnc(SCC(=O)c3ccc4c(c3)OCCO4)o2)cc1`, the coactivator binding (% of control) was 335% [fluorescence artefact?] (active).
`COc1cc(OC)c(NC(=O)c2ccc(Br)o2)cc1Cl` showed a coactivator binding (% of control) of 112%.
`O=C(CSc1nnc(-c2ccc(NS(=O)(=O)c3ccccc3)cc2)o1)NCC1CCCO1` (stereo unspecified) was tested, and the coactivator binding (% of control) was 103%.
Work on `COc1ccc(CCn2c(=N)c(C(=O)NCc3ccco3)cc3c(=O)n4cccc(C)c4nc32)cc1` yielded a coactivator binding (% of control) of 92.3%.
Work on `COc1ccc(N2CCN(C(=O)CSc3nc4cc(OC)c(OC)cc4cc3C#N)CC2)cc1` yielded a coactivator binding (% of control) of 101%.
With `c1ccc(-c2noc(-c3cccs3)n2)nc1` the coactivator binding (% of control) was 118%.
For `CCOC(=O)c1csc(NC(=O)c2ccc(S(=O)(=O)N3CCCC3)cc2)n1`, the coactivator binding (% of control) was 108%.
Molecule `Cc1c(-c2ccccc2)nc(N)c(C#N)c1-c1cccs1` has a coactivator binding (% of control) of 155%.
`CCOC(=O)CN(Cc1ccc(OC)c(OC)c1)S(=O)(=O)c1ccc(OC)cc1` gave a coactivator binding (% of control) of 114%.
`COC(=O)c1ccc(NC(=O)C23CC4CC(C2)CC(n2cnc(Cl)n2)(C4)C3)cc1` was tested, and the coactivator binding (% of control) was 101%.
`O=C(Nc1nncs1)c1cccc(S(=O)(=O)N2CCCCC2)c1` was tested, and the coactivator binding (% of control) was 91.9%.
In the case of `Cc1cc(C)nc(-n2nc(C)cc2NC(=O)c2ccc(Br)o2)n1`, the coactivator binding (% of control) is reported as 427% (active).
`CCOCCCNC(=O)C(NC(=O)c1ccc(=O)[nH]c1)c1ccc(C)cc1` (stereo unspecified) showed a coactivator binding (% of control) of 107%.
Molecule `CCn1c(Cc2ccccc2)nnc1SCC(=O)Nc1ccccc1` has a coactivator binding (% of control) of 122%.
For `CC(Oc1ccc(Cl)cc1)C(=O)OCC(=O)Nc1ncc(Cl)cc1Cl` (stereo unspecified), the coactivator binding (% of control) was 103%.
With `COc1ccc(C(c2nnnn2C2CCCCC2)N2CCN(c3ccccc3F)CC2)cc1` (stereo unspecified) the coactivator binding (% of control) was 87.6%.
`COc1ccc(-n2ncc3c(N4CCc5ccccc54)ncnc32)cc1` was tested, and the coactivator binding (% of control) was 200% [fluorescence artefact?] (active).
For `O=C(CSc1nnc(-c2cnccn2)n1Cc1ccco1)c1ccc(Cl)c(Cl)c1`, the coactivator binding (% of control) was 137%.
With `CN(C)c1ccc(CNC2C3CC4CC(C3)CC2C4)cc1` (stereo unspecified) the coactivator binding (% of control) was 105%.
With `O=C(CN1CCCCC1)N1c2ccccc2Sc2ccc(C(F)(F)F)cc21` the coactivator binding (% of control) was 113%.
`COc1cc(-c2nc(-c3ccncc3)no2)cc(OC)c1OC` was tested, and the coactivator binding (% of control) was 87.6%.
In the case of `O=c1[nH]c(SCc2ccccc2)nnc1-c1ccccc1`, the coactivator binding (% of control) is reported as 103%.
With `CCc1nc(N2CCN(c3nc(C)cc(C)n3)CC2)c2oc3ccccc3c2n1` the coactivator binding (% of control) was 155%.
In the case of `CSc1ccc(-c2c(C#N)c(N)nc3c2c(C)nn3-c2ccccc2)cc1`, the coactivator binding (% of control) is reported as 210% [fluorescence artefact?] (active).
With `N#CC(=C1SC=CS1)c1nc(-c2ccccc2)cs1` the coactivator binding (% of control) was 206% (active).
`COc1ccccc1N1CC(O)=C(c2nc3ccccc3s2)C1=N` showed a coactivator binding (% of control) of 87.9%.
Molecule `CCSc1nnc(NC(=O)c2ccc(C)cc2)s1` has a coactivator binding (% of control) of 95.5%.
In the case of `CC(C)C[C@@H](N)c1nnc(SCC(=O)c2ccc(Cl)cc2)o1`, the coactivator binding (% of control) is reported as 100%.
For `CC(=O)Nc1ccc(S(=O)(=O)NCCc2ccccc2)cc1`, the coactivator binding (% of control) was 98.9%.
`Cc1ccc(Cn2c(NC(=O)c3ccco3)nc3ccccc32)cc1` was tested, and the coactivator binding (% of control) was 316% (active).
Work on `O=C(c1cc2c(s1)CCC2)N1CCN(c2ccccc2)CC1` yielded a coactivator binding (% of control) of 19.5%.
With `COc1ccc2c(c1)cc1n2CCN=C1NN` the coactivator binding (% of control) was 90.7%.
In the case of `Cn1c(C(=O)NCCc2ccsc2)cc2c(=O)n(C)c3ccccc3c21`, the coactivator binding (% of control) is reported as 278% (active).
For `COc1cc(Cl)c(C)cc1NC(=O)CSc1nnc(-c2cccnc2)n1Cc1ccco1`, the coactivator binding (% of control) was 90.9%.
`COc1ccc(C2CC(c3cccs3)=Nc3ccccc3S2)cc1OC` (stereo unspecified) showed a coactivator binding (% of control) of 94.7%.
For `O=C(CO/N=C/c1ccccc1O)NNC(=O)c1ccccc1Cl`, the coactivator binding (% of control) was 102%.
In the case of `COC(=O)c1ccccc1NC(=O)Cc1ccccc1OC`, the coactivator binding (% of control) is reported as 120%.
With `O=C(Nc1ccc(Br)cc1)c1cccc(NC(=O)C2C3CC4OC(=O)C2C4C3)c1` (stereo unspecified) the coactivator binding (% of control) was 115%.
`Cc1ccc(NC(=O)CSc2nnc(-c3cnccn3)n2Cc2ccco2)cc1C` was tested, and the coactivator binding (% of control) was 335% (active).
For `COc1ccc(OC)c(C(=O)CSc2nnc(-c3cccs3)o2)c1`, the coactivator binding (% of control) was 125%.
Work on `CCN(CC)C(=O)CSc1nnc(CNc2ccc(F)cc2)n1Cc1ccco1` yielded a coactivator binding (% of control) of 86.8%.
`CCn1c(CNC(=O)c2ccccc2)nnc1SCC(=O)N1CCN(c2ccccc2)CC1` was tested, and the coactivator binding (% of control) was 106%.
Work on `CCc1ccc(NC(=O)CSc2nnc(-c3cnccn3)n2Cc2ccco2)cc1` yielded a coactivator binding (% of control) of 148%.
In the case of `CC(C)OCCCNC(=O)C1CC(=O)N(C2CCCCCCC2)C1` (stereo unspecified), the coactivator binding (% of control) is reported as 80.7%.
`COc1ccc(S(=O)(=O)N2CCOCC2)cc1C(=O)Nc1nc2ccccc2s1` was tested, and the coactivator binding (% of control) was 206% [fluorescence artefact?] (active).
Work on `CCCOc1ccc(N2C(=O)CC(N(CCc3ccc(S(N)(=O)=O)cc3)C(C)=O)C2=O)cc1` (stereo unspecified) yielded a coactivator binding (% of control) of 126%.
`CCOc1cc2[nH]c(=S)n(Cc3ccc(C(=O)NCCOC)cc3)c(=O)c2cc1OCC` gave a coactivator binding (% of control) of 163%.
`COc1ccc(C2(CNC(=O)C(c3ccccc3)c3ccccc3)CCOCC2)cc1OC` gave a coactivator binding (% of control) of 103%.
In the case of `Cc1nc2c(-c3ccc(F)cc3)c(C)nn2c(C)c1CCC(=O)NCc1ccco1`, the coactivator binding (% of control) is reported as 96.1%.
With `CC(Oc1ccc(Cl)cc1)C(=O)Nc1ncccn1` (stereo unspecified) the coactivator binding (% of control) was 220% (active).
Work on `COc1ccc(CCNC(=O)CN(c2ccccc2)S(C)(=O)=O)cc1OC` yielded a coactivator binding (% of control) of 76.4%.
In the case of `COc1ccc(N2CCN(Cc3ccc(Br)s3)CC2)cc1`, the coactivator binding (% of control) is reported as 108%.
`CCOC(=O)c1nnn(-c2nonc2-n2cccc2)c1CN1CCC(C(=O)OCC)CC1` gave a coactivator binding (% of control) of 114%.
`CCn1c(COc2ccccc2)nnc1SCC(=O)Nc1ccc2c(c1)OCCO2` showed a coactivator binding (% of control) of 115%.
With `Cc1cc(NC(=O)CSc2nc(C(C)C)nc3sc4c(c23)CCC(C)C4)no1` (stereo unspecified) the coactivator binding (% of control) was 269% [fluorescence artefact?] (active).
Molecule `O=C(Nc1cccc(-c2nc3ncccc3o2)c1)c1ccco1` has a coactivator binding (% of control) of 108%.
`COC(=O)CSc1nc(C)c2ccc(OC)cc2n1` gave a coactivator binding (% of control) of 100%.
In the case of `Cc1cc(Cl)c(S(=O)(=O)N(C)C)cc1OCC(N)=O`, the coactivator binding (% of control) is reported as 103%.
`CCCC1(C(=O)OCC)NC(c2ccc(N(C)C)cc2)C2C(=O)N(c3ccc4c(c3)OCCO4)C(=O)C21` (stereo unspecified) gave a coactivator binding (% of control) of 117%.
With `COCCn1c(C)cc(C(=O)CSc2ncnc3sc4c(c23)CCC4)c1C` the coactivator binding (% of control) was 409% [fluorescence artefact?] (active).
For `CC(=O)c1ccc(S(=O)(=O)N2CCN(c3nc4c(C)c(C)ccc4cc3C#N)CC2)cc1`, the coactivator binding (% of control) was 225% [fluorescence artefact?] (active).
`Cc1cc(C)n(-c2nc(O)cc(=O)[nH]2)n1` gave a coactivator binding (% of control) of 103%.
`O=C(Nc1nc2cc3c(cc2s1)OCCO3)c1cccc(S(=O)(=O)N2CCOCC2)c1` was tested, and the coactivator binding (% of control) was 122%.
`CCOC(=O)c1cnc(SCC(=O)Nc2cccc(OC)c2)nc1N` gave a coactivator binding (% of control) of 113%.
`CCCNC(=S)N1CCC(NC(=O)C23CC4CC(CC(C4)C2)C3)CC1` gave a coactivator binding (% of control) of 108%.
With `CCSc1nnc(NC(=O)Cc2ccccc2OC)s1` the coactivator binding (% of control) was 246% [fluorescence artefact?] (active).
For `CCOc1cc(C(=O)Nc2c(C)ccc3nsnc23)cc(OCC)c1OCC`, the coactivator binding (% of control) was 78.1%.
Work on `N=c1c2c3c(sc2nc2n1CCCCC2)CCCC3` yielded a coactivator binding (% of control) of 113%.
With `C#CCN(N(C)c1ncc(C(F)(F)F)cc1Cl)S(=O)(=O)c1ccc2ccccc2c1` the coactivator binding (% of control) was 165%.
In the case of `CCOc1ccc(-n2c(N)c(C(=O)NCC3CCCO3)sc2=S)cc1` (stereo unspecified), the coactivator binding (% of control) is reported as 99.2%.
`Cc1cccc(N(C(=O)c2ccc(CN3CCOCC3)o2)C(C(=O)NC2CCCCC2)c2ccc(F)cc2)c1` (stereo unspecified) gave a coactivator binding (% of control) of 114%.
`Fc1ccc(-c2nnc3sc(-c4ccc5c(c4)OCO5)nn23)cc1` was tested, and the coactivator binding (% of control) was 258% (active).
`Cc1cc(NC(=O)CCC(=O)N(CC(=O)NCC2CCCO2)c2ccccc2C)no1` (stereo unspecified) was tested, and the coactivator binding (% of control) was 101%.
